We go through 93 molecules from PubChem BioAssay AID1778 (Sanford-Burnham Center for Chemical Genomics, 2009).

Structures are written as SMILES. Among all 290,000 compounds or so, about 260 (0.09%) were called active. Cut-off read from the data, not from the text of the source: active = inhibition above about 50%; inactive = the rest. Many of the other results were omitted from the sample, so actives are more common in it than they were. Measured potencies and affinities stand elsewhere.

Sequence of Kappa-type opioid receptor (Homo sapiens) (P41145 whole entry, looked up): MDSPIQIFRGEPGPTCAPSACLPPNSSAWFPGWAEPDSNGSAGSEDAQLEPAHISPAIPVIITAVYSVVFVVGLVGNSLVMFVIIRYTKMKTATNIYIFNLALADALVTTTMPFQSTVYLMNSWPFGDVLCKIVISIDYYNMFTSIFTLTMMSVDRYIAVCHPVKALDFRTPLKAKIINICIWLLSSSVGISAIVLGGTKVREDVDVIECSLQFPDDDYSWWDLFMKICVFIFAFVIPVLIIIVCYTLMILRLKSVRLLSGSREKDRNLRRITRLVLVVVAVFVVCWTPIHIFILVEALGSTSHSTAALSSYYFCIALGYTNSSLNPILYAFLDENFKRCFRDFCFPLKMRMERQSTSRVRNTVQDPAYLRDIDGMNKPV

The experiment concerns the target Kappa-type opioid receptor (Homo sapiens) (UniProt P41145). Briefly: kappa opioid receptor blockers – cell-based, luminescence, uHTS (AID 1778). The following applies: KOR beta-arrestin recruitment, antagonist mode, active compounds read high; at 10 µM unless noted.
In the case of `CC1SCC(NC(=O)c2cccc(Cl)c2)CS1` (stereo not drawn), the inhibition is -29.1% (inactive).

Take `Cc1nn(-c2ccc(N3CCCCC3)nn2)c(C)c1CCC(=O)Nc1ccc(F)c(F)c1`: the inhibition was -31.5% (inactive).

As to `COc1ccc(C2=NN(C(=O)c3cccs3)C(c3ccccc3OC)C2)cc1OC` (stereo not drawn), the inhibition is 3.2% (inactive).

Regarding `COc1ccc(CNC(=O)Nc2cccc3ccccc23)cc1`, the inhibition was 7.6% (inactive).

In the case of `CCOC(=O)N1CCN(C(=O)CNC(=O)c2ccc(Br)o2)CC1`, the inhibition is 3.7% [at 20 µM] (inactive).

Regarding `COc1ccc(NC(=O)c2ccccc2)cc1NS(=O)(=O)c1ccc(F)cc1`, the inhibition is -5% (inactive).

For `C=CCNC(=S)N/N=C(\C)c1cccnc1`, the inhibition is 3.5% (inactive).

On to `Cn1c(C(=O)NCc2cccnc2)cc2sccc21`, for which the inhibition was 26.2% (inactive).

As for `Cn1c(=O)n(CCN2CCOCC2)c(=O)c2c1nc1n2CCCN1c1ccccc1`, the inhibition was 51.1% (active).

In the case of `C/C(=N\NC(=O)C1COc2ccccc2O1)c1cccs1` (stereo not drawn), the inhibition was -9.2% (inactive).

Take `C/C(=N\NC(=O)c1cc2ccccc2cc1O)c1cccs1`: the inhibition was 1.2% (inactive).

As to `O=C(Nc1nnc(C2=COCCO2)o1)c1cccc(C(F)(F)F)c1`, the inhibition was 16% (inactive).

As for `O=C(O)c1ccccc1NS(=O)(=O)c1cccc2cccnc12`, the inhibition is 1.8% (inactive).

Take `O=C(Nc1nnc(-c2cccs2)o1)c1cccc(C(F)(F)F)c1`: the inhibition was 100% (active).

Regarding `Cc1ccc(S(=O)(=O)N2CCOCC2)cc1C(=O)NC1CCSc2ccccc21` (stereo not drawn), the inhibition was 27.2% (inactive).

In the case of `C/C(=N/NC(=O)CNC(=O)c1ccccn1)c1ccc([N+](=O)[O-])cc1`, the inhibition was 6.2% (inactive).

Consider `CC(=O)NC(Cc1cc(C)ccc1C)C(=O)N1CCN(C(=O)c2ccc([N+](=O)[O-])cc2)CC1` (stereo not drawn), for which the inhibition is -2.4% (inactive).

As for `CC(NC(=O)Cn1nc(C(=O)O)c2ccccc2c1=O)C12CC3CC(CC(C3)C1)C2` (stereo not drawn), the inhibition was -21.3% (inactive).

Consider `CCCSc1cc(NCCOC(=O)CCC)c([N+](=O)[O-])c2nonc12`, for which the inhibition was -2.8% (inactive).

For `COc1ccc(CSc2cccc3cccnc23)cc1[N+](=O)[O-]`, the inhibition was -30.5% (inactive).

On to `O=C(CNCCc1ccc(F)cc1)Nc1cc(F)ccc1F`, for which the inhibition was -1.9% (inactive).

With `COc1cc(Br)cc(-c2nc3c(c(=O)[nH]c(=O)n3Cc3ccccc3)n2C)c1O`, the inhibition was 7.6% (inactive).

Take `CCOc1ccc(S(=O)(=O)N(C)CC(=O)NCc2ccco2)cc1`: the inhibition is 5% (inactive).

As for `O=C(O)c1cc(Nc2cc(Cl)c3nonc3c2[N+](=O)[O-])ccc1O`, the inhibition is -28% (inactive).

`Cc1ccc(S(=O)(=O)NN)c(C)c1N1CCCC1=O`: the inhibition was 24.2% (inactive).

On to `Cc1cccc(N2CCCn3c2nc2c3c(=O)n(CCN3CCOCC3)c(=O)n2C)c1`, for which the inhibition is -4% (inactive).

On to `Fc1ccccc1COc1ccc(/C=N/NC(=S)NCc2ccccc2)cc1`, for which the inhibition is -4.9% (inactive).

As for `CCOC(=O)c1c(CN2CCCCC2)n(C)c2ccc(OC)c(S(=O)(=O)c3ccccc3)c12`, the inhibition was 4.2% (inactive).

In the case of `CC(C)C(=O)NNC(=O)c1ccccn1`, the inhibition was 13.4% (inactive).

For `CC1(C)CC(=O)CC(=Nc2ccc3[nH]c(=O)[nH]c3c2)C1`, the inhibition is 17.9% (inactive).

For `Cc1ccc(NC(=O)c2ccc(Nc3c([N+](=O)[O-])cc([N+](=O)[O-])cc3[N+](=O)[O-])cc2)cc1`, the inhibition is 1.3% (inactive).

As to `Cc1ccc2oc(Nc3nc(C)cc(C)n3)nc2c1`, the inhibition is 12.4% (inactive).

Take `O=C(Nc1cccnc1)c1ccccc1Cl`: the inhibition was 21.5% [at 20 µM] (inactive).

Regarding `CC1Oc2ccccc2C=C1/C=N/NC(=O)c1ccncc1` (stereo not drawn), the inhibition is 22.3% (inactive).

`O=C(Cn1c(=O)c2cccn2c2cccnc21)NCCCN1CCN(c2ccc(F)cc2)CC1`: the inhibition is -19.4% (inactive).

As to `Cc1cccc(NC(=S)NC(NC(=O)OCc2ccccc2)C(Cl)(Cl)Cl)c1` (stereo not drawn), the inhibition was -6.6% (inactive).

`C(=C\CSc1ncn[nH]1)/CSc1ncn[nH]1`: the inhibition was 0.4% (inactive).

Turning to `O=C(NCc1cccnc1)C1c2ccccc2C(=O)N1C1CCCCCC1` (stereo not drawn), the inhibition is -16.6% (inactive).

As for `CC1CN(C(=S)SCC(=O)c2ccc(Cl)cc2)CC(C)O1` (stereo not drawn), the inhibition was 21.8% (inactive).

As for `O=C(NNC(=O)C12CC3CC(CC(C3)C1)C2)c1cnccn1`, the inhibition was 27.4% (inactive).

As to `CCOc1ccc(NC(=O)N2CC=C(n3c(=O)[nH]c4ccccc43)CC2)cc1`, the inhibition was 35.6% (inactive).

For `COc1ccc(N2CCN(C(C)C(=O)N3CC(C)OC(C)C3)CC2)cc1` (stereo not drawn), the inhibition is -2.4% (inactive).

With `Cc1cccc(CC2CC(=O)N(c3ccccc3)C2=O)c1` (stereo not drawn), the inhibition was -23.5% (inactive).

With `O=C(NCCc1ccccn1)c1ccc(OC(F)F)cc1`, the inhibition was 19.2% (inactive).

In the case of `COc1ccc(OC)c2c1C(=O)c1ccccc1C2=O`, the inhibition was -4.5% (inactive).

Regarding `O=C1CN(C(=O)Cn2ncc(Cl)c(Cl)c2=O)c2ccccc2N1`, the inhibition was 53.5% (inactive).

On to `CCNCc1cc(Cl)c(OCc2ccccc2)c(OCC)c1`, for which the inhibition was 12.3% (inactive).

Take `CCOC(=O)C(CSCC(=O)c1ccc(Br)cc1)NC(=O)OC(C)(C)C` (stereo not drawn): the inhibition was 3.7% (inactive).

Turning to `S=c1sc2c(N3CCN(Cc4ccccc4)CC3)ncnc2n1-c1ccccc1`, the inhibition is -18% (inactive).

Consider `COc1ccc(C(=O)/C=C/C(=O)N(CC(=O)NC2CCCCC2)CC2CCCO2)c(O)c1` (stereo not drawn), for which the inhibition is 82.5% (active).

Regarding `Cc1[nH]c2ccccc2c1/C=N/n1cnnc1`, the inhibition was -34.7% (inactive).

For the molecule `Cc1[nH][nH]c(=O)c1C(c1c(C)[nH][nH]c1=O)c1cn(Cc2ccccc2Cl)c2ccccc12`, the inhibition was -4% (inactive).

For the molecule `CSC(=S)N/N=C(\C)c1ccc(Br)cc1`, the inhibition was 46.1% (inactive).

`CN(C)CC(CCCCC(CN(C)C)C(=O)c1ccccc1)C(=O)c1ccccc1` (stereo not drawn): the inhibition was 12.5% (inactive).

Consider `NS(=O)(=O)c1ccc(CCNC(=O)CSc2nc3ccsc3c(=O)n2CC2CCC(C(=O)O)CC2)cc1` (stereo not drawn), for which the inhibition was -14.6% (inactive).

As for `C/C(=N\NC(N)=S)c1ccccc1`, the inhibition was 11.9% (inactive).

`CCN(CC)CCCNC(=O)c1cc(Sc2nnc(C)s2)nc2ccccc12`: the inhibition is -6.1% (inactive).

`CCOc1ccc(/C=C2/SC(=S)N(C(C(=O)O)c3ccccc3)C2=O)cc1OCC` (stereo not drawn): the inhibition was -34.9% (inactive).

In the case of `Cc1ccc(O)c(CO)n1`, the inhibition was 0.6% (inactive).

Consider `CC1=NN(c2ccccc2)C(=O)/C1=C\C=C\c1ccccc1`, for which the inhibition is -34.7% (inactive).

Regarding `CCc1nnc(NC(=O)c2ccc(-c3ccccc3F)o2)s1`, the inhibition is -18.1% (inactive).

On to `CN1/C(=C\C=O)C(C)(C)c2ccccc21`, for which the inhibition is -23.9% (inactive).

For the molecule `COc1cccc(CNC(=O)C2CCC(CNS(=O)(=O)c3cccc4cccnc34)CC2)c1` (stereo not drawn), the inhibition was 27.1% (inactive).

As to `Cc1cccc(NC(=O)COC(=O)c2ccccc2SCC(=O)N2CCCC2)c1`, the inhibition is 30.1% (inactive).

As to `C/C(=N\NC(=O)c1c[nH]c2ccccc12)c1ccccn1`, the inhibition is 21.4% (inactive).

For the molecule `CN(C)C(=O)c1c2c(nc3ccccc13)-c1ccccc1CC2`, the inhibition is 7.9% (inactive).

Consider `CCOc1ccc2nc(N3C(=O)/C(=C/c4ccccc4)NC3=S)sc2c1`, for which the inhibition is 13.6% (inactive).

As for `CCN1CCN(CCC(=O)Nc2ccc(C)cc2)CC1`, the inhibition was -48.9% [at 20 µM] (inactive).

For `Cc1cn(-c2cc(C(=O)Nc3ccc(C)c(NC(=O)N4CCNC4=O)c3)cc(C(F)(F)F)c2)cn1`, the inhibition was -20% (inactive).

For the molecule `COC(=O)c1sc(N)c(C(=O)OC)c1CSc1nnnn1C`, the inhibition is -5.2% (inactive).

On to `CCC1CCCCN1CCCNC(=O)c1csc2c1CCCCC2` (stereo not drawn), for which the inhibition is -8.9% (inactive).

Take `CN(c1ccccc1)S(=O)(=O)c1ccc(NC(=O)c2nc(S(C)(=O)=O)ncc2Cl)cc1`: the inhibition was 35.2% (inactive).

For `CN(C)CCCNC(=S)NCCNc1nc2cc3c(cc2cc1C#N)OCO3`, the inhibition is 0.9% (inactive).

Consider `O=C(CSc1nnc(NC(=O)c2ccc(F)cc2)s1)NCc1ccco1`, for which the inhibition was 22.3% (inactive).

Consider `Oc1[nH]c2ccccc2c1N=NC(=S)N1CCOCC1`, for which the inhibition was 63.2% (active).

Consider `CCOc1ccc(CNc2ccc3c(c2)nc(C)n3C)cc1`, for which the inhibition is 7.3% (inactive).

Turning to `C/C(=N\NC(=O)C1COc2ccccc2O1)c1ccc(C)o1` (stereo not drawn), the inhibition is 13.3% (inactive).

As to `CCOC(=O)c1cnn(-c2nc(SC)nc3sc4c(c23)CCCC4)c1N`, the inhibition is 5.6% (inactive).

`COc1ccccc1N=Nc1ccc(O)c2ncccc12`: the inhibition was -19.2% (inactive).

Turning to `N#CC1=C(N)Oc2n[nH]c(-c3ccccc3)c2C1c1cccc(OC(=O)N2CCOCC2)c1` (stereo not drawn), the inhibition was 15.5% (inactive).

For `COc1cc(/C=C/c2ccc3cccc(O)c3n2)cc(OC)c1OC`, the inhibition is -5.8% (inactive).

`CCN(CC)CC#Cc1ccc(C)cc1`: the inhibition is -6.4% (inactive).

Take `COc1cc(-c2[nH]ncc2CN2CCN(Cc3cccs3)CC2)cc(OC)c1OC`: the inhibition was -18.5% (inactive).

Turning to `CCCCN(C)CC(O)Cn1cc(/C=C/C(=O)c2cccs2)c2ccccc21` (stereo not drawn), the inhibition was 19.9% (inactive).

Take `CC(C(=O)O/N=C(\N)c1ccccn1)c1ccc([N+](=O)[O-])cc1` (stereo not drawn): the inhibition is -1.4% (inactive).

Regarding `CCCOc1cccc(-c2cc(C(=O)N/N=C/c3cccnc3)c3ccccc3n2)c1`, the inhibition is -14% (inactive).

Regarding `O=C(CCc1ccccc1)Nc1nnc(-c2ccc3c(c2)OCCO3)o1`, the inhibition is 11.2% (inactive).

With `COc1ccc(C(=O)/C=C/C(=O)N(CC(=O)NC2CCCCC2)Cc2ccc(F)cc2)c(O)c1`, the inhibition was 33.1% (inactive).

Turning to `Oc1c(CN2CCCCC2)cc(Br)c2cccnc12`, the inhibition was -1.9% (inactive).

Turning to `O=C(Nc1nnc(SCc2ccc(F)cc2)s1)c1cccnc1Cl`, the inhibition was 13% (inactive).

Turning to `CC(CCc1ccccc1)NC(=O)c1ccc(NC(=O)c2ccc(Cl)cc2Cl)cc1` (stereo not drawn), the inhibition was 26.3% (inactive).

As for `O=[N+]([O-])c1c(Nc2ccccc2O)ccc2nonc12`, the inhibition is 35.9% (inactive).

On to `C/C(=N\NC(=O)C(c1ccccc1)c1ccccc1)c1ccccn1`, for which the inhibition was 81.1% (active).
